IL-2 act: activators of IL-2; IL-2 activation reporter assay, cell-based qHTS; stimulated with anti-CD3/CD4/CD28 beads; in transgenic mouse T cells; activation, % (series mostly up to about 46 µM); actives 0.065% (n = 360,000); AID 652025; in the data active = activation above about 50%; inconclusive = mostly about 30% to 49%; also: 0% is about no effect
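Screening format: compound pinned onto unstimulated transgenic mouse T cells, 60 min incubation, then anti-CD3/anti-CD4/anti-CD28 bead stimulation for 18 hours at 37 degrees C, followed by EGFP and DsRed detection.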
Vif-APOBEC3G blk: inhibitors of Vif-APOBEC3G interaction. Q9HC16. HeLa A3G-eYFP + Vif (tagged APOBEC3G with the HIV-1 protein that degrades it), YFP fluorescence, overnight. Potency, µM (titrated, usually from 46.1 µM), inactives show top-dose activity, negative = active, actives largely listed as inhibitors. actives 0.076% (n = 410,000); also: potency is read from the fitted curve at half-maximal effect; % is scaled to controls: 0 for no effect and ±100 for the full control effect; nearly all actives have a fitted effect of over 60% in size
Target sequence (Q9HC16 whole entry, looked up): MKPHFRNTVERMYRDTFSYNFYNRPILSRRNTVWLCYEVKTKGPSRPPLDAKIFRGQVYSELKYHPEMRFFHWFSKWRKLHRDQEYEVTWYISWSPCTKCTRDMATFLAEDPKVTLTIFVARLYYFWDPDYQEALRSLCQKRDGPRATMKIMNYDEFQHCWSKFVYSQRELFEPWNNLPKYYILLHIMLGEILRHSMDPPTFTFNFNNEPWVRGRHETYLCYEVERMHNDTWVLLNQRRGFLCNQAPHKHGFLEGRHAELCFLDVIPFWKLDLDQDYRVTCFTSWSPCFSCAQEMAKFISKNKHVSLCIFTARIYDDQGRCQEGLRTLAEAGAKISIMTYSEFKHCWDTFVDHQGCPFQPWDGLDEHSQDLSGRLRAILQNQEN
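HeLa cells stably expressing Vif and C-terminally eYFP-tagged A3G, seeded overnight at 37 deg C, then exposed to compound by pintool overnight at 37 deg C. Rise in yellow fluorescence (Ex 488/Em 500-530, Acumen) marks blocked Vif-driven A3G degradation.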
Vif-APOBEC3F blk: inhibitors of Vif-A3F interaction. Potency, µM (highest dose often 46.1 µM), without a hit: at the top dose activity, negative = active. actives 0.2% (n = 390,000). HeLa A3F-eYFP + Vif (tagged APOBEC3F with the HIV-1 protein that degrades it), YFP fluorescence increase. AID 602313; also: potency is read from the fitted curve at half-maximal effect; % of control where 0% means no effect; nearly all actives have a fitted effect of over 65% in size
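Fluorescence increase (Ex 488/Em 500-530) after overnight compound treatment at 37 deg C flags inhibition of Vif-driven A3F-eYFP loss in stable HeLa A3F-eYFP/Vif cells seeded overnight beforehand.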
PKM2 act: increases activity of human pyruvate kinase M2 | P14618 | purified PKM2, Kinase-Glo ATP luminescence, activation; response scale: 0% is enzyme alone, no compound | Potency, µM (highest dose often 57.5 µM), inactives show at the top dose activation, most hits filed as activators | actives 0.34% (n = 260,000); also: potency is read from the fitted curve at half-maximal effect; % is scaled to controls: 0 for no effect and ±100 for the full control effect; nearly all actives have a fitted effect of over 55% in size
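Kinase-Glo luminescence reports ATP generated from ADP (0.1 mM) and PEP (0.5 mM) by purified hPK-M2 after 1 h at room temperature, pH 7.2 imidazole buffer; intermediate enzyme activity allows detecting inhibitors and activators.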
* = called active by the depositor; ! = not active in a repeat. Only some compounds are listed: those with a hit (about 0.53% of all), similar ones and a draw of the others. Unless noted, calls follow the shape of the dose curve; as a rule, active = well fitted curve in the direction sought with a large enough effect; inconclusive = small, poorly fitted or top-dose-only effect, or another doubt; inactive = no such curve, though single readings can be large; an effect the other way counts as inactive or inconclusive.

Results for Cc1cc(C)c2c(N)c(C(=O)Nc3nccs3)sc2n1 ?
IL-2 act: 0; Vif-APOBEC3G blk: 1%; Vif-APOBEC3F blk: -5%; PKM2 act: 2%

How did O=C1NC(=Nc2ccc(O)cc2)S/C1=C/c1ccco1 do in these assays?
IL-2 act: 0; Vif-APOBEC3G blk: 11µM*; Vif-APOBEC3F blk: -1%; PKM2 act: 4%

What do the screens show for `CC(=O)NC12CC3CC(C1)CC(C(=O)N1CCN(S(=O)(=O)c4cccc(C(F)(F)F)c4)CC1)(C3)C2`?
IL-2 act: -2; Vif-APOBEC3G blk: 0%; Vif-APOBEC3F blk: -2%

How did Cc1cc2nc(-c3ccc(SCC(=O)Nc4ccc(S(=O)(=O)N5CCCC5)cc4)nc3)[nH]c2cc1C do in these assays?
IL-2 act: -5; Vif-APOBEC3G blk: -7%; Vif-APOBEC3F blk: 11µM*; PKM2 act: 4%

What do the screens show for `O=C(CNS(=O)(=O)c1cccs1)N1CCN(c2ccccc2F)CC1`?
IL-2 act: 0; Vif-APOBEC3G blk: 0%; Vif-APOBEC3F blk: 4%; PKM2 act: 11%

What do the screens show for `Cc1nnc2sc(SCc3ccccc3Cl)nn2c1=O`?
IL-2 act: -2; Vif-APOBEC3G blk: 1%; Vif-APOBEC3F blk: -2%; PKM2 act: 7.1µM*

How did O=S(=O)(Nc1nc2ccccc2nc1N1CCN(c2ccccn2)CC1)c1ccc(Cl)cc1 do in these assays?
IL-2 act: 1; Vif-APOBEC3G blk: inconclusive; Vif-APOBEC3F blk: 7.9µM*; PKM2 act: 1%

What do the screens show for `Cc1ccc(-c2n[nH]c3c2C(c2ccc(C(C)(C)C)cc2)NC3=O)cc1` (stereo unspecified)?
Vif-APOBEC3G blk: 6%; Vif-APOBEC3F blk: -2%

How did Cc1cc(/C=C2\SC(=S)N(Cc3ccco3)C2=O)c(C)n1-c1cccnc1 do in these assays?
IL-2 act: inconclusive; Vif-APOBEC3G blk: 5.6µM*; Vif-APOBEC3F blk: 11µM*; PKM2 act: 19%

What do the screens show for `CCOC(=O)c1ccc(NC(=O)CSc2nc3ccccc3c(=O)n2CCNC(C)=O)cc1`?
Vif-APOBEC3G blk: -1%; Vif-APOBEC3F blk: 0%

How did CCOc1ccc(CN2CCN(C(=O)c3ccccc3)CC2)cc1 do in these assays?
IL-2 act: 0; Vif-APOBEC3G blk: 0%; Vif-APOBEC3F blk: -6%; PKM2 act: 1%

How did COc1ccc(CN2CCC[C@]3(N[C@H](c4ccccc4)[C@@H]4C(=O)N(Cc5ccccc5)C(=O)[C@@H]43)C2=O)cc1 do in these assays?
IL-2 act: -2; Vif-APOBEC3G blk: 1%; Vif-APOBEC3F blk: 1%

How did O=C(CNS(=O)(=O)c1cccs1)N1CCN(c2ccccn2)CC1 do in these assays?
IL-2 act: 1; Vif-APOBEC3G blk: -2%; Vif-APOBEC3F blk: 9%; PKM2 act: 22µM*

What do the screens show for `Cc1ccc(NS(=O)(=O)c2ccc3c(c2)oc(=O)n3C)cc1F`?
IL-2 act: 1; Vif-APOBEC3G blk: 1%; Vif-APOBEC3F blk: 8%; PKM2 act: 4.5µM*

Results for COc1ccccc1S(=O)(=O)Nc1ccc(-c2nnc3n2CCCCC3)cc1 ?
IL-2 act: 1; Vif-APOBEC3G blk: 0%; Vif-APOBEC3F blk: -19%; PKM2 act: 20µM*

How did O=C(NCc1cccc(Cl)c1)N1CCN(S(=O)(=O)c2ccccc2F)CC1 do in these assays?
IL-2 act: -3; Vif-APOBEC3G blk: 2%; Vif-APOBEC3F blk: 7%; PKM2 act: 14µM*

How did Cc1cccc(OCCSc2nc3c([nH]2)c(=N)ncn3Cc2ccccc2)c1 do in these assays?
IL-2 act: -1; Vif-APOBEC3G blk: 0%; Vif-APOBEC3F blk: -10%; PKM2 act: 4%

How did CC1(C)CC(=O)C2=C(C1)OC(N)=C(C#N)C2c1ccccc1 (stereo unspecified) do in these assays?
IL-2 act: -1; Vif-APOBEC3G blk: -5%; Vif-APOBEC3F blk: 0%; PKM2 act: -5%

How did CC(NC(=O)c1ccc(Nc2nc3ccccc3n3nnnc23)cc1)c1ccccc1 (stereo unspecified) do in these assays?
Vif-APOBEC3G blk: inconclusive; Vif-APOBEC3F blk: 7.1µM*

What do the screens show for `COc1cc2c(NC3CCN(C(C)C)CC3)nc(N3CCCN(C)CC3)nc2cc1OCCOCCN1CCCC1`?
Vif-APOBEC3G blk: 1%

Results for CC1CCN(C(=O)CN2CCSc3ccc(S(=O)(=O)N(C)C)cc32)CC1 ?
Vif-APOBEC3G blk: -1%; Vif-APOBEC3F blk: -5%

Results for N#CC1=C(N)C(C#N)(C#N)[C@H](c2c(F)cccc2F)[C@H]2CC3(CC=C12)OCCO3 ?
IL-2 act: 1; Vif-APOBEC3G blk: 13µM*; Vif-APOBEC3F blk: 22µM*; PKM2 act: -9%

How did COc1cccc(NCc2nnc(SC(C(=O)N(C)C)c3ccccc3)n2C2CCCCC2)c1 (stereo unspecified) do in these assays?
Vif-APOBEC3G blk: -2%

What do the screens show for `O=S(=O)(c1cccc(F)c1)N1CCC(Oc2ccc(-n3cnnn3)cc2)CC1`?
Vif-APOBEC3G blk: -6%; Vif-APOBEC3F blk: 0%

How did COc1ccc(C2CC(c3ccc(Cl)cc3)=NN2c2ccc(S(N)(=O)=O)cc2)cc1 (stereo unspecified) do in these assays?
IL-2 act: 0; Vif-APOBEC3G blk: -7%; Vif-APOBEC3F blk: 1%

What do the screens show for `CC(C)c1cc(-c2nc(-c3ccc(Cl)cc3)no2)n[nH]1`?
Vif-APOBEC3G blk: 3%; Vif-APOBEC3F blk: 0%

What do the screens show for `Cc1ccc2oc(C(=O)N(C)Cc3ccon3)c(C)c2c1`?
IL-2 act: 3; Vif-APOBEC3G blk: 0%; Vif-APOBEC3F blk: -12%

What do the screens show for `Cn1nnnc1SCc1nc2scc(-c3ccc(Cl)cc3)c2c(=O)[nH]1`?
IL-2 act: 5; Vif-APOBEC3G blk: -21%; Vif-APOBEC3F blk: 22µM*; PKM2 act: -1%

Results for COc1ccccc1NS(=O)(=O)c1cccc(NC(=O)c2[nH]c(C)c(C(C)=O)c2C)c1 ?
IL-2 act: -1; Vif-APOBEC3G blk: -17%; Vif-APOBEC3F blk: -15%; PKM2 act: 13µM*

How did Cc1ccc(C(=O)O)cc1Nc1nc2ccccc2n2nnnc12 do in these assays?
Vif-APOBEC3G blk: -23%; Vif-APOBEC3F blk: 11µM*

Results for O=c1c(/C=N/Nc2ccccc2)c(Sc2nnnn2-c2ccccc2)nc2ccccn12 ?
IL-2 act: 90*; Vif-APOBEC3G blk: inconclusive; Vif-APOBEC3F blk: inconclusive; PKM2 act: 6%

What do the screens show for `Cc1ccc(Nc2nc(Cl)c(C=O)s2)cc1Cl`?
IL-2 act: 0; Vif-APOBEC3G blk: inconclusive; Vif-APOBEC3F blk: 22µM*; PKM2 act: -7%

How did COc1ccc(Cn2c(=O)[nH]c3cc(C(=O)N4CCN(Cc5ccccc5)CC4)ccc3c2=O)cc1 do in these assays?
IL-2 act: 0; Vif-APOBEC3G blk: -1%; Vif-APOBEC3F blk: 5%; PKM2 act: 13µM*

How did CCOCCc1nnc(NC(=O)C(=O)c2cc(C)n(-c3ccc(Cl)cc3)c2C)s1 do in these assays?
Vif-APOBEC3G blk: -1%; Vif-APOBEC3F blk: 0%

What do the screens show for `CC(=O)c1cnc2nc(SCc3ccccc3C)nn2c1C`?
IL-2 act: -3; Vif-APOBEC3G blk: -9%; Vif-APOBEC3F blk: -24%; PKM2 act: 13µM*

Results for COc1ccccc1CNC(=O)CC(c1ccc(C)cc1)N1Cc2ccccc2C1=O (stereo unspecified) ?
Vif-APOBEC3G blk: 0%; Vif-APOBEC3F blk: -2%

Screens deposited in PubChem by National Center for Advancing Translational Sciences (NCATS).
